In all, about 39,000 sequences were measured (“fluorescence intensity (a.u.)”: median about 4,300, highest 2% from about 39,000 on). Shown is part of a subset that was picked to be rich in the highest values.
These sequences were tested against T1, OsSMF1 (Oryza sativa, UniProt Q6ZLB0 1-436) (assay: protein-binding microarray (RPBM); PBS, 2% BSA, 51.3 ng/ul salmon testes DNA, 50 uM zinc acetate, 200 nM TF, 25 C, 1 h; high values mean tight binding). Details: protein: recombinant; tags: N-terminal polyhistidine and DsRed monomer fusion (pET32a); chain copies: 2; label: CyDye5-dUTP incorporated in the synthesized complementary strand; 3' TTTTT single-stranded linker to array surface; dsDNA, one strand shown.
T1 sequence: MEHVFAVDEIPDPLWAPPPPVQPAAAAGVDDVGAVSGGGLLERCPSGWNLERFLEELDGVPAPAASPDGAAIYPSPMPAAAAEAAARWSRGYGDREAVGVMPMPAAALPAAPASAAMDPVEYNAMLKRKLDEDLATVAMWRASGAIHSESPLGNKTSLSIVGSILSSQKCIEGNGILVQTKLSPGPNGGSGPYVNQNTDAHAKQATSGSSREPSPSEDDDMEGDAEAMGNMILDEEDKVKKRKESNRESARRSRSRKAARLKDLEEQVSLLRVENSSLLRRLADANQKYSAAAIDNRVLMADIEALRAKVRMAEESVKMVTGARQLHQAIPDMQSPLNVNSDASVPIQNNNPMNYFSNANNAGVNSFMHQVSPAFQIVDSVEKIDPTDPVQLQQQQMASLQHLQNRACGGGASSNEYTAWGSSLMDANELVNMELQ
In short: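 In PBS with 2% BSA, salmon testes DNA and 50 µM zinc acetate, 200 nM protein was incubated on a custom Agilent array at 25 °C for 1 h and then washed off. The array had been made double-stranded by primer extension with Cy5-dUTP and blocked with 2% BSA. The proteins were transcription factors fused N-terminally to polyhistidine and DsRed, expressed in E. coli BL21-CodonPlus and purified on Ni–NTA. The binding signal is per-feature fluorescence intensity (arbitrary units) from an Axon 4000B scanner.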

Sequence | binding signal
TCTCCATAAGAGCACCCACCAACTCAGCCTCTCCTCCCATCGGAGTCACCTAGTGCAG | 3340 fluorescence intensity (a.u.)
ATCAGCAAGAATGCGAGGGAGACGGCGGAGAGCTCGGGAACGGAGTCACCTAGTGCAG | 43000 fluorescence intensity (a.u.)
TTAAAGAAATGGTTGGTGCTGCTCCGACTCCCTGTTTCCTCGGAGTCACCTAGTGCAG | 16200 fluorescence intensity (a.u.)
AACATATTAGAATATCGGTCTTAAATTAAATCCCATATAACGGAGTCACCTAGTGCAG | 29100 fluorescence intensity (a.u.)
CGGGCGACGCCGGTGCTGGCGCCAGCGTGGGGCCGCGACGCGGAGTCACCTAGTGCAG | 4780 fluorescence intensity (a.u.)
GGCCCACGCCGGCAGATCAGGTGGGGAGAGAAGCTCCGCCCGGAGTCACCTAGTGCAG | 14700 fluorescence intensity (a.u.)
GGCGCCGTGCCGTAATCCATCTCCTCCGTCGTCCAACCTCCGGAGTCACCTAGTGCAG | 44900 fluorescence intensity (a.u.)
ACTAGTTTACAACCACACCAACATGTAGGCATGAACATGGCGGAGTCACCTAGTGCAG | 22900 fluorescence intensity (a.u.)
GGCGGTTTTGGATGACGTGGTGCCTACGTGGCTAATTTGACGGAGTCACCTAGTGCAG | 35600 fluorescence intensity (a.u.)
CGACGCCGCCGAGATCGCCGTCACCCGAATCCTGCGACGCCGGAGTCACCTAGTGCAG | 3580 fluorescence intensity (a.u.)
GTTGACATATGGATCCTGGTGTTATCGACTCAATGTAGAGCGGAGTCACCTAGTGCAG | 5150 fluorescence intensity (a.u.)
ACCCATTTTCAGTGGCAGGGTTATTGACACCACACTCACACGGAGTCACCTAGTGCAG | 3140 fluorescence intensity (a.u.)
CTCTGCACAATTGCACCAACCCCAAAGCTTGGCTAAGCTCCGGAGTCACCTAGTGCAG | 51000 fluorescence intensity (a.u.)
ATCACATCAAAACTTTTCTACACATATAAACTTCTAACTTCGGAGTCACCTAGTGCAG | 27400 fluorescence intensity (a.u.)
TCCCGCCACAAGCAACCAAGAAATCAAGAAACCGTTTCAGCGGAGTCACCTAGTGCAG | 19600 fluorescence intensity (a.u.)
ACAAGCCACGTAGGCGCCACGTCAGCCAAAACCGCCTTCACGGAGTCACCTAGTGCAG | 44100 fluorescence intensity (a.u.)
ATGAACTAAACGCACCCTTGTAAGTCTGACACACTGTGGACGGAGTCACCTAGTGCAG | 3720 fluorescence intensity (a.u.)
GATGGGCCCACCCGTCATCCACACGAGGGCCACGCCTTGCCGGAGTCACCTAGTGCAG | 3380 fluorescence intensity (a.u.)
CTGAATTTGACTCTTGGATGGTGACTATGATGTCCAAGTACGGAGTCACCTAGTGCAG | 45100 fluorescence intensity (a.u.)
AAAGATCAGAGAGACTACTAATCCGGTTTATTTACTGGCACGGAGTCACCTAGTGCAG | 44100 fluorescence intensity (a.u.)
CATAAATGAGATCCAGTGACGGCATGAGCATGTCCCAATTCGGAGTCACCTAGTGCAG | 24900 fluorescence intensity (a.u.)

Sequence | binding signal
AACCAGTCGCCGCTCGCCACGTGGCACCCTCCACCTCCCTCGGAGTCACCTAGTGCAG | 50500 fluorescence intensity (a.u.)
ATATGAGATATTTCATATGCTGTTTATTGCTGCTGCCAGACGGAGTCACCTAGTGCAG | 6080 fluorescence intensity (a.u.)
GCAGTATATGTGTGTGTGCTTTCTTTTGGGATAGAGTCTGCGGAGTCACCTAGTGCAG | 3460 fluorescence intensity (a.u.)
TAAATCGATCCTACGTCACATGACAGACTGGACCCTTGTCCGGAGTCACCTAGTGCAG | 10900 fluorescence intensity (a.u.)
TTTGCCCATTTTATTCCCTTGCGTCATCCATTTACTGCTTCGGAGTCACCTAGTGCAG | 13800 fluorescence intensity (a.u.)
GAGTTACCACGAGATGACACGTAGGATAAAGAGCTTTGAACGGAGTCACCTAGTGCAG | 8600 fluorescence intensity (a.u.)
CTCCTCTCCGATGAAGACCTGCCACCGGTCTGAACCATCTCGGAGTCACCTAGTGCAG | 64300 fluorescence intensity (a.u.)
GAGCAGAAAGACGCGGCTTCTCGAGAGTTCCAAGTTCCAACGGAGTCACCTAGTGCAG | 45200 fluorescence intensity (a.u.)
GGTGTCACGTAAGCGCCACGTCAGCGAACCGCCCTCCAAACGGAGTCACCTAGTGCAG | 26600 fluorescence intensity (a.u.)
TTTATTATTAGTTTACGTTTAATACTTCTAATTAGTATAACGGAGTCACCTAGTGCAG | 3240 fluorescence intensity (a.u.)
CAATCCCACCTCGCGCGATGACTCCGCACCCGCCCCACCTCGGAGTCACCTAGTGCAG | 7260 fluorescence intensity (a.u.)
AATTGCCACGTAAGCGCCATGTCAGTGCCACGTCAAATTACGGAGTCACCTAGTGCAG | 33800 fluorescence intensity (a.u.)
TAAGATGGAGGAGGCGAGGAGAGTTGCGTAGGATGGAGTGCGGAGTCACCTAGTGCAG | 3880 fluorescence intensity (a.u.)
TGCCAATGTTCCAATTGGTGTTGTCATCTTTGGGTTACCACGGAGTCACCTAGTGCAG | 14100 fluorescence intensity (a.u.)
CCTAAAATACATGACCAGCCCACACAGGACTTAACCCACACGGAGTCACCTAGTGCAG | 3230 fluorescence intensity (a.u.)
TGGGTCCCACGCAATAGTGGACCTGATGAATTGCAGGATTCGGAGTCACCTAGTGCAG | 41100 fluorescence intensity (a.u.)
ATGCTATTATATAAGAGAAAATATAATGATGCTGGCCGTGCGGAGTCACCTAGTGCAG | 3240 fluorescence intensity (a.u.)
TTGCACATGCTGATTATTACATATTGCTACGTCCTTTTGCCGGAGTCACCTAGTGCAG | 3230 fluorescence intensity (a.u.)
CTTCAGTCCCGGTTGGTAAGGCTCAGCCGGCCACGTGGCTCGGAGTCACCTAGTGCAG | 17200 fluorescence intensity (a.u.)
GAAACCTGATGATGCTTGATGGAAATCCATTAGACAGCGTCGGAGTCACCTAGTGCAG | 4580 fluorescence intensity (a.u.)
GGGCCCCTCCCAAATCTCCCATGGTTCCATCCATCCCCATCGGAGTCACCTAGTGCAG | 3890 fluorescence intensity (a.u.)

From paper PMC7819943, “Rice protein-binding microarrays: a tool to detect cis-acting elements near promoter regions in rice”
